Measurements reported in PubChem BioAssay (Tox21).
A number with no mark means an inactive call. Activity calls are given as the source filed them. Calls come from the whole dose curve; as a rule, active = well fitted curve in the direction sought with a large enough effect in the repeat runs; inconclusive = weak or mixed curves; inactive = flat fitted curve, though single readings scatter.

Assay: qHTS assay to test for compound auto fluorescence at 535 nm (green) in HEK293 cell free culture (AID 720682)
Settings: cell-free medium, green autofluorescence 485/535 nm; series mostly up to 46 µM; activity change: at the top concentration
Excerpt: U.S. Tox21 Program National Center for Advancing Translational Sciences [NCATS] NIH Chemical Genomics Center [NCGC] U.S. Environmental Protection Agency [EPA] National Institutes of Environmental Health Sciences [NIEHS] National Toxicology Program [NTP] U.S. Food and Drug Administration [FDA] Tox21 Assay Overview: Compound auto fluorescence often interferes with screening of the compound library against various biological targets and signaling pathways. Some of these compounds may have fluorophoric properties. Such properties may interfere with the assay outputs resulting in false positives and/or negatives. To decrease such complications and ensure the compound activities are relevant in terms of biological response, the Tox21 10K compound library was screened for auto fluorescence. From the fluorophores used as reporter signals in our screening assays, the auto fluorescence equivalencies of compounds against three fluorophores have been evaluated: Triamterene, Fluorescein and Rose Bengal sodium for blue, green and red fluorescence, respectively. The fluorescence intensities were measured using Excitation/Emission wavelengths at 405/460nm, 485/535nm and 540/590nm for blue, green and red labels, respectively. This assay includes the green fluorescence data.
Tox21 Assay Protocol Summary: 5 uL of culture medium (DMEM containing 10% FBS) per well was dispensed into black wall/clear bottom 1536-well plates using a Multidrop Combi Dispenser (ThermoFisher Scientific, Waltham, MA). After 23 nL compound or DMSO vehicle was transferred into assay plate by a pintool work station (Kalypsys, San Diego, CA), fluorescence intensities in the assay plates were measured by an Envision (PerkinElmer, Shelton, CT) plate reader using three labels for measuring blue, green and red fluorescence at […] 460, 535 and 590nm respectively.
% is set by controls: 0 for no effect and ±100 for the full control effect.

Going from `CN1CCCC(=C(c2cccs2)c2cccs2)C1` to `CCCN1CCC[C@H](c2cccc(O)c2)C1`, the “activity change” value falls from -0.0133% to -0.215%.

Compared with `F/C(COc1ccc2c(c1)[nH]c1ccccc12)=C1/CN2CCC1CC2`, `C=C[C@H]1CN2CC[C@H]1C[C@@H]2[C@@H](O)c1ccnc2ccccc12` is lower in “activity change” value: -0.0089% for the first, -0.0887% for the second.

Compared with `CN[C@@]1(c2ccccc2Cl)CCCCC1=O`, `CN[C@]1(c2ccccc2Cl)CCCCC1=O` is lower in “activity change” value: -0.0556% for the first, -0.0811% for the second.

First: C=CC[C@]1(O)CC[C@H]2[C@@H]3CCC4=CCCC[C@@H]4[C@H]3CC[C@@]21C
Second: C[C@]12CC[C@H](OS(=O)(=O)O)CC1=CC[C@@H]1[C@@H]2CC[C@]2(C)C(=O)CC[C@@H]12
The “activity change” value of the first is higher: 0.0419% for the first, 0.0038% for the second.

Compared with `CCN(CC)C(=O)N[C@H]1C[C@@H]2c3cccc4[nH]cc(c34)C[C@H]2N(C)C1`, `CC(C)C[C@H]1C(=O)N2CCC[C@H]2[C@]2(O)O[C@](NC(=O)[C@@H]3C[C@@H]4c5cccc6[nH]cc(c56)C[C@H]4N(C)C3)(C(C)C)C(=O)N12` is lower in “activity change” value: 0.607% for the first, 0.284% for the second.

Going from `CN1C(=O)CC(=O)N(c2ccccc2)c2cc(Cl)ccc21` to `O=c1c2ccccc2[se]n1-c1ccccc1`, the “activity change” value rises from 0.0183% to 0.093%.

Compared with `O=P(O)(O)C(Cl)(Cl)P(=O)(O)O`, `CCCC(=O)OC(C(Cl)(Cl)Cl)P(=O)(OC)OC` (stereo not given) is lower in “activity change” value: 0.0076% for the first, -0.0573% for the second.

Compared with `CNc1ccc(C(=O)CC(O)CCC(C)C2OC(=O)CC(O)CC(=O)CC(O)CC(O)CC(O)CC(O)CC3(O)CC(O)C(C(=O)OC)C(CC(O[C@@H]4O[C@H](C)[C@@H](O)[C@H](N)[C@@H]4O)/C=C/C=C/C=C/C=C/C=C/C=C/C=C/C2C)O3)cc1` (stereo not given in full), `CC(=O)O[C@H]1C[C@H](O[C@H]2[C@@H](O)C[C@H](O[C@H]3[C@@H](O)C[C@H](O[C@H]4CC[C@@]5(C)[C@H](CC[C@@H]6[C@@H]5C[C@@H](O)[C@]5(C)[C@@H](C7=CC(=O)OC7)CC[C@]65O)C4)O[C@@H]3C)O[C@@H]2C)O[C@H](C)[C@H]1O[C@@H]1O[C@H](CO)[C@@H](O)[C@H](O)[C@H]1O` is lower in “activity change” value: 0.0377% for the first, -0.0371% for the second.

Going from `CC(=O)[C@@]1(O)CC[C@H]2[C@@H]3CCC4=CC(=O)CC[C@]4(C)C3(F)[C@@H](O)C[C@@]21C` (stereo not given in full) to `CCCCCCC(=O)O[C@H]1CC[C@H]2[C@@H]3CC[C@H]4CC(=O)C=C(C)[C@]4(C)[C@H]3CC[C@]12C`, the “activity change” value rises from -0.0334% to 0.0078%.

Compared with `C#CCN1CC(=O)N(COC(=O)C2C(C=C(C)C)C2(C)C)C1=O` (stereo not given), `CCC1(CC)C(=O)NC(=O)N(C)C1=O` is lower in “activity change” value: 0.0303% for the first, -0.118% for the second.

First: O=C(CCl)c1ccc(Oc2ccc(C(=O)CCl)cc2)cc1
Second: CCCCNCC(O)c1ccc(O)cc1 (stereo not given)
The “activity change” value of the first is higher: 0.008% for the first, -0.0377% for the second.

Compared with `[2H]C([2H])([2H])[C@H](N)Cc1ccccc1`, `CC(N)Cc1ccc(O)cc1` (stereo not given) is higher in “activity change” value: -0.0863% for the first, -0.0243% for the second.

Compared with `c1ccc(C2(c3ccccc3)CC2C2=NCCN2)cc1` (stereo not given), `CC(C)[C@H]1C(=O)N2CCC[C@H]2[C@]2(O)O[C@](NC(=O)[C@@H]3C[C@@H]4c5cccc6[nH]cc(c56)C[C@H]4N(C)C3)(C(C)C)C(=O)N12` is higher in “activity change” value: -0.0173% for the first, 0.112% for the second.

First: COc1ccc2c3c1O[C@H]1C(=O)CC[C@H]4[C@@H](C2)N(C)CC[C@]314
Second: CC(=O)OC1CN2CCC1CC2 (stereo not given)
The “activity change” value of the first is lower: 0.0084% for the first, 0.0821% for the second.

First: CNC(=O)OCC[N+](C)(C)C
Second: CNC(C)CC1CCCCC1 (stereo not given)
The “activity change” value of the first is higher: -0.0442% for the first, -0.0694% for the second.

In the case of `NC1=NC(=O)N2CC12` (stereo not given), the “activity change” value is reported as -0.236%.

For `COC(=O)[C@H]1[C@@H](OC(=O)c2ccccc2)C[C@@H]2CC[C@H]1N2C`, the “activity change” value was 0.0253% [at 91.3 µM, active compounds read high].
With `CN[C@@H](C)Cc1ccccc1` the “activity change” value was -0.0078% [at 91.3 µM, active compounds read high].
With `CCC1(C)CC(=O)NC(=O)C1` the “activity change” value was -0.0114% [at 18.6 µM, active compounds read high].
For `C[C@]12CCC(=O)C=C1C=C[C@@H]1[C@@H]2CC[C@@]2(C)[C@H]1CC[C@@]2(O)CCC(=O)O`, the “activity change” value was -0.0065% [at 18.6 µM, active compounds read high].
With `Cc1ccc(N(SC(F)(Cl)Cl)S(=O)(=O)N(C)C)cc1` the “activity change” value was -0.0087% [at 91.3 µM, active compounds read high].

For `CNC1(c2ccccc2Cl)CCCCC1=O` (stereo not given), the Potency was “inactive”.
For `Cc1ccc2ccccc2c1C`, the Potency was “inactive”.
For `CN1[C@H]2CC[C@@H]1[C@@H](C(=O)O)[C@@H](OC(=O)c1ccccc1)C2`, the Potency was “inactive”.
With `CC(C)(O)[C@@H]1[C@H]2OC(=O)[C@@H]1[C@]1(O)C[C@H]3O[C@]34C(=O)O[C@H]2[C@]14C` the Potency was “inactive”.
